From ChEMBL document CHEMBL5606460, “ASAP - DENV-2 NS2B-NS3 protease fluorescence single point” (2024) come the findings set out here.

Out of some 2,000 compounds screened, about 110 (5.5%) showed an effect of 50% or more. The list comes from a sample in which strong results are over-represented; it also holds similar structures and randomly drawn compounds.

The assay addresses Genome polyprotein (dengue virus type 2) (UniProt P29990).
Setting [1] is: Thailand/16681/1984, Concentration 25.0 uM, Number of replicates 1.0.

One may read the inhibition as the change of the read-out against control, counted positive when it falls. Regarding `CCCC[C@H](NC(C)=O)C(=O)N[C@H](C(=O)NCc1ccc(C(N)=O)cc1)c1ccc(OCc2ccccc2)cc1`, the inhibition runs as follows: (Thailand/16681/1984, Concentration 49.5 uM, Number of replicates 2.0, Standard deviation 4.54767597440597 %) 18.2%; (Thailand/16681/1984, Concentration 99.01 uM, Number of replicates 2.0, Standard deviation 0.08657569598756192 %) 99.9%; (Thailand/16681/1984, Concentration 198.0 uM, Number of replicates 2.0, Standard deviation 0.08274539039489186 %) 99.7%.
Consider `c1cnc(C2CCN(Cc3c[nH]c4ccccc34)CC2)nc1`, for which the inhibition is, setting by setting: (Thailand/16681/1984, Concentration 49.5 uM, Number of replicates 2.0, Standard deviation 0.0814293971969877 %) -4.94%; (Thailand/16681/1984, Concentration 99.01 uM, Number of replicates 2.0, Standard deviation 1.1974150626674833 %) -3.24%; (Thailand/16681/1984, Concentration 198.0 uM, Number of replicates 2.0, Standard deviation 1.6263665310687148 %) -1.42%.
In the case of `COC(=O)c1csc(Cn2ncc(C3CCNCC3)c2C)n1`, the inhibition by setting is: (Thailand/16681/1984, Concentration 49.5 uM, Number of replicates 2.0, Standard deviation 0.7717951129802201 %) -5.62%; (Thailand/16681/1984, Concentration 99.01 uM, Number of replicates 2.0, Standard deviation 0.8815947340216488 %) -4.23%; (Thailand/16681/1984, Concentration 198.0 uM, Number of replicates 2.0, Standard deviation 1.4332580373412276 %) -2.98%.
As for `O=C(Cc1cnc[nH]1)NC1CCN(C(=O)c2cccc3[nH]ncc23)CC1`, the inhibition was -0.001% (Thailand/16681/1984, Concentration 49.5 uM, Number of replicates 2.0, Standard deviation 0.5712330544607026 %); 0.297% (Thailand/16681/1984, Concentration 99.01 uM, Number of replicates 2.0, Standard deviation 0.88648652906749 %); -0.087% (Thailand/16681/1984, Concentration 198.0 uM, Number of replicates 2.0, Standard deviation 1.4162803173835237 %).
Take `O=Cc1ccc(N2CCC(C(=O)Nc3n[nH]c4ccc(Br)cc34)CC2)cc1`: the inhibition under setting [1] worked out at 10.1%.
Take `CCN(CC)S(=O)(=O)c1ccc(NC(=O)C2CCN(c3ccc(C=O)cc3)CC2)cc1`: the inhibition under setting [1] was 12.2%.
In the case of `O=C(Nc1cc2c(cc1C1CC1)CNC2)c1cc(F)cc2[nH]ncc12`, the inhibition runs as follows: (Thailand/16681/1984, Concentration 99.5 uM, Number of replicates 2.0, Standard deviation 0.34945873996674337 %) 63.1%; (Thailand/16681/1984, Concentration 295.6 uM, Number of replicates 2.0, Standard deviation 0.6526301250248825 %) 85.2%.
On to `COc1cc(Cc2c(-c3ccc(F)cc3)noc2C)nc(N2CCNCC2)n1`, for which the inhibition runs as follows: (Thailand/16681/1984, Concentration 49.5 uM, Number of replicates 2.0, Standard deviation 0.4285559202279565 %) -0.048%; (Thailand/16681/1984, Concentration 99.01 uM, Number of replicates 2.0, Standard deviation 0.4007548684992308 %) 1.07%; (Thailand/16681/1984, Concentration 198.0 uM, Number of replicates 2.0, Standard deviation 0.4757654271085549 %) 6.24%.
Consider `O=Cc1ccc(N2CCC(C(=O)NCc3c(F)ccc(F)c3F)CC2)cc1`, for which the inhibition under setting [1] worked out at 12.3%.
Turning to `O=Cc1ccc(N2CCC(C(=O)NCCc3ccc(Cl)c(Cl)c3)CC2)cc1`, the inhibition under setting [1] stood at 11.5%.
Still for that read-out and setting: to `CCN(CC)C1CCN(C(=O)C2CCN(c3ccc(C=O)cc3)CC2)CC1` belongs 12.6%.
For the molecule `C[C@@H](NC(=O)c1cc(Cl)ccc1NS(=O)(=O)c1ccc(Oc2ccccc2Cl)cc1)[C@H]1CCCO1`, the inhibition by setting is: (Thailand/16681/1984, Concentration 49.5 uM, Number of replicates 2.0, Standard deviation 0.29635236214386457 %) 82.5%; (Thailand/16681/1984, Concentration 99.01 uM, Number of replicates 2.0, Standard deviation 0.052507555399236044 %) 84.4%; (Thailand/16681/1984, Concentration 198.0 uM, Number of replicates 2.0, Standard deviation 0.13838732262418607 %) 80.7%.
`C[C@@H](NC(=O)c1cc(Cl)ccc1NS(=O)(=O)c1ccc(Oc2ccccc2Cl)cc1)C1COC1`: the inhibition was determined as 59.2% (Thailand/16681/1984, Concentration 49.5 uM, Number of replicates 2.0, Standard deviation 0.4885797549298071 %); 68.4% (Thailand/16681/1984, Concentration 99.01 uM, Number of replicates 2.0, Standard deviation 0.152624190876378 %); 59.2% (Thailand/16681/1984, Concentration 198.0 uM, Number of replicates 2.0, Standard deviation 0.02447349481851786 %).
Take `Cc1cnccc1NC(=O)c1cc(C2CCCC2)n(C)c1C`: the inhibition by setting is: (Thailand/16681/1984, Concentration 49.5 uM, Number of replicates 2.0, Standard deviation 1.895573393565592 %) -3.53%; (Thailand/16681/1984, Concentration 99.01 uM, Number of replicates 2.0, Standard deviation 0.7217418528634704 %) -1.88%; (Thailand/16681/1984, Concentration 198.0 uM, Number of replicates 2.0, Standard deviation 1.3851925911876457 %) 0.718%.
With `COC[C@@H](C)CNC(=O)c1cc(Cl)ccc1NS(=O)(=O)c1ccc(Oc2ccccc2Cl)cc1`, the inhibition is, setting by setting: (Thailand/16681/1984, Concentration 49.5 uM, Number of replicates 2.0, Standard deviation 0.2816677257730929 %) 82.2%; (Thailand/16681/1984, Concentration 99.01 uM, Number of replicates 2.0, Standard deviation 0.03025941418209339 %) 83.8%; (Thailand/16681/1984, Concentration 198.0 uM, Number of replicates 2.0, Standard deviation 0.3452939569842909 %) 76.9%.
For `C[C@@H](CS(C)(=O)=O)NC(=O)c1cc(Cl)ccc1NS(=O)(=O)c1ccc(Oc2ccccc2Cl)cc1`, the inhibition is, setting by setting: (Thailand/16681/1984, Concentration 49.5 uM, Number of replicates 2.0, Standard deviation 0.5989303195749703 %) 51.1%; (Thailand/16681/1984, Concentration 99.01 uM, Number of replicates 2.0, Standard deviation 0.4213875631597994 %) 57%; (Thailand/16681/1984, Concentration 198.0 uM, Number of replicates 2.0, Standard deviation 0.24651523106627876 %) 43%.
Consider `CNC(=O)[C@@H](C)CNS(=O)(=O)c1ccc(Oc2ccccc2Cl)cc1`, for which the inhibition by setting is: (Thailand/16681/1984, Concentration 49.5 uM, Number of replicates 2.0, Standard deviation 0.8337442367954725 %) -0.747%; (Thailand/16681/1984, Concentration 99.01 uM, Number of replicates 2.0, Standard deviation 0.25212885411314173 %) 0.957%; (Thailand/16681/1984, Concentration 198.0 uM, Number of replicates 2.0, Standard deviation 0.23111814436827896 %) 2.51%.
As to `CC(C)CNC(=O)c1cc(Cl)ccc1NS(=O)(=O)c1ccc(Oc2ccccc2Cl)cc1`, the inhibition runs as follows: (Thailand/16681/1984, Concentration 49.5 uM, Number of replicates 2.0, Standard deviation 0.23411798845789034 %) 89.6%; (Thailand/16681/1984, Concentration 99.01 uM, Number of replicates 2.0, Standard deviation 0.14645254355523077 %) 88.7%; (Thailand/16681/1984, Concentration 198.0 uM, Number of replicates 2.0, Standard deviation 0.2542297902177128 %) 84.4%.
Consider `CCCCCNC(=O)c1cc(Cl)ccc1NS(=O)(=O)c1ccc(Oc2ccccc2Cl)cc1`, for which the inhibition turned out to be 78.7% (Thailand/16681/1984, Concentration 49.5 uM, Number of replicates 2.0, Standard deviation 0.23227296801747743 %); 76.9% (Thailand/16681/1984, Concentration 99.01 uM, Number of replicates 2.0, Standard deviation 0.006678758202430312 %); 65.6% (Thailand/16681/1984, Concentration 198.0 uM, Number of replicates 2.0, Standard deviation 0.04271599955318515 %).
`CC[C@H](C#N)NC(=O)c1cc(Cl)ccc1NS(=O)(=O)c1ccc(Oc2ccccc2Cl)cc1`: the inhibition (Thailand/16681/1984, Concentration 49.5 uM, Number of replicates 2.0, Standard deviation 0.706613157296788 %) came to 44.6%; the inhibition (Thailand/16681/1984, Concentration 99.01 uM, Number of replicates 2.0, Standard deviation 0.473003628419333 %) is 22.1%; the inhibition (Thailand/16681/1984, Concentration 198.0 uM, Number of replicates 2.0, Standard deviation 1.2548162043536224 %) came to 2.91%.
